“And” between values parts separate entries of the source, which are not always exact repeats. Identical values can stand only once. Results filed as inconclusive are left out. Entries that show only a call come without a potency. Values without a mark were called inactive. The source made the active and inactive calls. The call rests on the fitted dose curve; in most records, active means well fitted inhibition curve with a large enough effect; inconclusive means small, poorly fitted or top-dose-only effect; inactive means no such curve, though single readings can be large or run the other way.
Experiment: Primary qHTS for inhibitors of nuclear receptor binding SET domain protein 2 (NSD2) in an RCH-ACV wild type WT cells (2C) (AID 1645877); further: nearly all actives have a fitted effect of over 70% in size
Details: RCH-ACV (leukaemia line) NSD2 WT (2C) viability, CellTiter-Glo, 72 h; series mostly up to 44.9 µM
Potency means the concentration at half of the fitted maximal effect.

Row | SMILES | Potency | activity change, negative = cell killing
1 | O=C(O)/C=C/c1ccc(O)c(O[C@@H]2O[C@H](CO)[C@@H](O)[C@H](O)[C@H]2O)c1 | inactive | 
2 | NC1CCCCN(c2c(F)cc3c(=O)c(C(=O)O)cn(C4CC4)c3c2Cl)C1 (stereo not given) | inactive | 
3 | C[C@H]1O[C@@H](O[C@H]2CC[C@@]3(C)C(CC[C@]4(C)C3CC=C3C5CC(C)(C)CC[C@]5(C(=O)O)CC[C@]34C(=O)O)C2(C)C)[C@H](O)[C@@H](O)[C@@H]1O (stereo not given in full) | inactive | 
4 | O=C(O)c1ccccc1NC(=O)N1CCC(c2ccccc2C(F)(F)F)CC1 | inactive | 
5 | CC(C)C(C(=O)N(C)C(C)C(N)=O)N(C)C(=O)C1CCCN1C(=O)/C=C/C=C/C(O)C(C)O (stereo not given) | inactive | 
6 | CS(=O)(=O)N(CC(=O)NCC1CC1)c1cc(C(F)(F)F)ccc1Cl | inactive | 
7 | C[C@@H]1O[C@@H](O[C@H]2[C@H](OC(=O)[C@]34CCC(C)(C)C[C@H]3C3=CCC5[C@@]6(C)CC[C@H](O[C@@H]7O[C@H](C(=O)O)[C@@H](O)[C@H](O)[C@H]7O[C@@H]7O[C@H](CO)[C@H](O)[C@H](O)[C@H]7O)[C@@](C)(C=O)C6CC[C@@]5(C)[C@]3(C)C[C@H]4O)O[C@H](C)[C@H](O[C@@H]3O[C@H](C)[C@H](O)[C@H](O)[C@H]3O)[C@@H]2O)[C@H](O)[C@H](O)[C@H]1O[C@@H]1OC[C@@H](O)[C@H](O[C@@H]2O[C@H](CO)[C@@H](O)[C@H](O)[C@H]2O)[C@H]1O (stereo not given in full) |  | -94% [at 4.96 µM]
8 | COc1c2c(c(CO)c3c1C(=O)OC3)OC1(C)CCC3(O)C(C)(C)OC(=O)CCC3(C)C1C2 (stereo not given) | inactive | 
9 | O=C1C=CC2OC(c3ccccc3)C(O)C2O1 (stereo not given) | 4.59 µM (active) | 
10 | CC1=CC(=O)CC2C1(O)CCC(C)C21CC(c2ccoc2)OC1=O (stereo not given) | inactive | 
11 | C=CC(C)(O)CC[C@H]1C(=C)CCC2[C@](C)(C(=O)O)CCC[C@@]21C (stereo not given in full) | inactive | 
12 | CC1(C)CCCC2(C)C1CC=C1C(=O)OC(O)C12O (stereo not given) | inactive | 
13 | C[C@@H]1CC[C@]2(C(=O)OC3OC(CO)C(O)C(O)C3O)CC[C@]3(C)C(=CCC4[C@@]5(C)CC[C@H](O)[C@](C)(C(=O)O)C5CC[C@]43C)C2[C@]1(C)O (stereo not given in full) | inactive | 
14 | C[C@H]1CC(=O)Nc2cccc(-c3cnn(C(C)(C)C)c3)c2N1 | inactive | 
15 | Cc1ccc(-c2ccc3ncc4c(c3n2)n(C2CCN(C(=O)[C@H](C)O)CC2)c(=O)n4C)cn1 | 0.0742 µM (active) | 
16 | C=C1C(=O)O[C@H]2C1[C@H](OC(=O)/C(=C/CO)COC(=O)/C(C)=C/CO)CC(=C)[C@@H]1CC(=O)[C@@H](C)[C@@H]12 (stereo not given in full) | 1.78 µM (active) | 
17 | O=C(c1cccc(Cl)c1F)N1CCN(Cc2cccc(Nc3nccs3)n2)CC1 | 0.728 µM (active) | 
18 | O=C1NC(=O)C(c2cn(-c3ccccc3)nc2-c2ccc(F)cc2)N1 (stereo not given) | inactive | 
19 | O=C1NC(Cc2c[nH]c3ccccc23)C(=O)NC1Cc1c[nH]c2ccccc12 (stereo not given) | inactive | 
20 | CC1CC(C(O)C(C)(C)O)OC2CC3(C)C4(C)CCC5C(C)(C)C(=O)CCC5(C)C4CCC3(O)C12O (stereo not given) | inactive | 
21 | O=C1OCC(c2ccccc2)=C1Cc1ccccc1 | inactive | 
22 | O=C(NCc1ccccn1)Nc1nnc(-c2ccco2)o1 | inactive | 
23 | Cn1c(=O)cc(N2CCCC(N)C2)n(Cc2cc(F)ccc2C#N)c1=O (stereo not given) | inactive | 
24 | CC1=C(CO)C(=O)O[C@@H]([C@@H](C)[C@H]2CC[C@H]3[C@@H]4C[C@H]5O[C@]56[C@@H](O)C=CC(=O)[C@]6(C)[C@H]4CC[C@]23C)C1 | 709 nM (active) and 263 nM (active) | 
25 | COC(=O)CCSCc1ccc(-c2onc(C)c2NC(=O)OC(C)c2ccccc2Cl)cc1 (stereo not given) | inactive | 
26 | C=C(C)C(=O)O[C@H]1C[C@@](C)(O)C(=O)CC(O)/C(C)=C\[C@H]2OC(=O)C(=C)[C@H]12 (stereo not given in full) | 1.27 µM (active) | 
27 | CC(=O)NC1=NN(C(C)=O)C(C)(c2ccccc2)S1 (stereo not given) | 4.09 µM (active) | 
28 | O=C(Nc1nc2ccccc2n1CCc1ccccc1)c1ccccc1 | 5.15 µM (active) | 
29 | CC(=O)C1=CCC2C3CCC4CC(O[C@@H]5O[C@H](CO)[C@@H](O[C@@H]6O[C@@H](C)[C@H](O)[C@@H](O)[C@H]6O)[C@H](O)[C@H]5O[C@@H]5O[C@H](CO)[C@@H](O)[C@H](O)[C@H]5O)CCC4(C)C3CCC12C (stereo not given in full) | inactive | 
30 | CC(=O)OC12COC1CC(O)C1(C)C(=O)C(O)C3=C(C)C(OC(=O)C(O)C(NC(=O)OC(C)(C)C)c4ccccc4)CC(O)(C(OC(=O)c4ccccc4)C21)C3(C)C (stereo not given) | inactive | 

From PubChem BioAssay (NCATS)
